Among the data in ChEMBL document CHEMBL1961873, “Compounds: GSK PKIS; Assays: Nanosyn kinase panel” (2012) are inhibition values, retold here.

In assay [1] the target is Protein kinase C gamma type (Homo sapiens) (UniProt P05129). The settings on record: at 1 µM.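 Also: each value is an averaged percent inhibition of the enzyme.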
Assay [2] has as its target T1, Protein kinase C iota type (Homo sapiens) (UniProt P41743).
T1 sequence (whole entry): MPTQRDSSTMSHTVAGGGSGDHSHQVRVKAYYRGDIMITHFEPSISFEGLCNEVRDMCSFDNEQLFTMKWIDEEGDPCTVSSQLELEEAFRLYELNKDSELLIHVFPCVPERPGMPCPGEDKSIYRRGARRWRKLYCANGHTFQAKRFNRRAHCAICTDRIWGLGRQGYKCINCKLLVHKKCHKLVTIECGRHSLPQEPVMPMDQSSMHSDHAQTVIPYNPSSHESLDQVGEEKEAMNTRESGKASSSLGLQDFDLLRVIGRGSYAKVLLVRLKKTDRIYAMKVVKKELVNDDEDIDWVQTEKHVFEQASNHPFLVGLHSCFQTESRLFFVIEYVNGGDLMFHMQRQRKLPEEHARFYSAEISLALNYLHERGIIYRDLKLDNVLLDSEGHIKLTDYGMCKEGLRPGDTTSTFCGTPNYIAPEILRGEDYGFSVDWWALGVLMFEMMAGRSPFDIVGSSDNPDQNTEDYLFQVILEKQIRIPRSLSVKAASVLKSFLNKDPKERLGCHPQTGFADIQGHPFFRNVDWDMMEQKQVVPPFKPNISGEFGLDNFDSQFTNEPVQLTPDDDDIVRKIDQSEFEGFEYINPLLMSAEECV
The conditions noted are these: at 0.1 µM.

The target in assay [3] is T1, Protein kinase C iota type (Homo sapiens). The conditions noted are these: at 1 µM.
Assay [4] deals with Protein kinase C theta type (Homo sapiens) (UniProt Q04759). The conditions noted are these: at 0.1 µM.
Sequence of Protein kinase C theta type (Homo sapiens) (Q04759 whole entry, looked up): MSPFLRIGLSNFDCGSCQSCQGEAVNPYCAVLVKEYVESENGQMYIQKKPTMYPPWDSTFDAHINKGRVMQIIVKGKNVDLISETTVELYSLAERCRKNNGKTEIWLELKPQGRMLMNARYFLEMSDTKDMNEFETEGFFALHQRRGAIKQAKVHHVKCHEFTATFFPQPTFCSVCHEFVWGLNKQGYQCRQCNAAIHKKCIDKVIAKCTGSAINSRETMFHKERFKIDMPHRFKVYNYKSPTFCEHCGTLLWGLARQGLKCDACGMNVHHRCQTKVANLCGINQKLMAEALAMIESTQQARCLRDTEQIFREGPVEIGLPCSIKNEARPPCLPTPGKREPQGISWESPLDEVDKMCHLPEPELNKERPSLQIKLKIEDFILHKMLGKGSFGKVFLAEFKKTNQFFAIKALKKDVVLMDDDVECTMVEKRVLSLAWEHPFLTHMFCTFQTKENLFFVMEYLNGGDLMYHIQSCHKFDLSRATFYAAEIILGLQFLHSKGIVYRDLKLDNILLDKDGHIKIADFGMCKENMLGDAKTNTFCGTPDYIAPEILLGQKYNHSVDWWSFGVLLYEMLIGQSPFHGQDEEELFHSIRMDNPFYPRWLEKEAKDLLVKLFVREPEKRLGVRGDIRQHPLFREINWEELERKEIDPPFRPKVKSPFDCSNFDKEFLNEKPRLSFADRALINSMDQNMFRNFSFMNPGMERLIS
The target is the same in assay [5]. The settings on record: at 1 µM.
Assay [6] deals with Protein kinase C beta type (Homo sapiens) (UniProt P05771). The settings on record: at 0.1 µM.
Sequence of Protein kinase C beta type (Homo sapiens) (P05771 2-671 limits assumed): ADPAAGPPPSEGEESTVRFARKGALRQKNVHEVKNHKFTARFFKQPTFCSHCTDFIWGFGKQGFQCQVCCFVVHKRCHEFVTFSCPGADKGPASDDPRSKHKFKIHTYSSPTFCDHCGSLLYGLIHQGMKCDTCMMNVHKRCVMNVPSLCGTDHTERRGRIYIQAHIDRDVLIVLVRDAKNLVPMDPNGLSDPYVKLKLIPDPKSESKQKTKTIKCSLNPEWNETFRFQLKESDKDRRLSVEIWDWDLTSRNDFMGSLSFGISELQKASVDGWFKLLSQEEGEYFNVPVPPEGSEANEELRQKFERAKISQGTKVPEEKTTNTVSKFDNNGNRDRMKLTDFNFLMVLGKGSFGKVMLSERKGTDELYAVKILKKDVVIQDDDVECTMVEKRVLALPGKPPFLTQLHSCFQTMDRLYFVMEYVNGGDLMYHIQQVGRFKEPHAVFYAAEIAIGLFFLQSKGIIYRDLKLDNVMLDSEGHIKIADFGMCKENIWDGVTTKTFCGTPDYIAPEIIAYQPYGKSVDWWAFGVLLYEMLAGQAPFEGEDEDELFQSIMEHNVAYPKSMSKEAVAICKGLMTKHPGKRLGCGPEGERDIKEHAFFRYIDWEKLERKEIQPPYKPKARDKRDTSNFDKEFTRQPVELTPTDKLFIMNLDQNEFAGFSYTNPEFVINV
Assay [7] shares this target. The conditions noted are these: at 1 µM.
Assay [8] addresses T2, Serine/threonine-protein kinase D1 (Homo sapiens) (UniProt Q15139).
T2 sequence (whole entry): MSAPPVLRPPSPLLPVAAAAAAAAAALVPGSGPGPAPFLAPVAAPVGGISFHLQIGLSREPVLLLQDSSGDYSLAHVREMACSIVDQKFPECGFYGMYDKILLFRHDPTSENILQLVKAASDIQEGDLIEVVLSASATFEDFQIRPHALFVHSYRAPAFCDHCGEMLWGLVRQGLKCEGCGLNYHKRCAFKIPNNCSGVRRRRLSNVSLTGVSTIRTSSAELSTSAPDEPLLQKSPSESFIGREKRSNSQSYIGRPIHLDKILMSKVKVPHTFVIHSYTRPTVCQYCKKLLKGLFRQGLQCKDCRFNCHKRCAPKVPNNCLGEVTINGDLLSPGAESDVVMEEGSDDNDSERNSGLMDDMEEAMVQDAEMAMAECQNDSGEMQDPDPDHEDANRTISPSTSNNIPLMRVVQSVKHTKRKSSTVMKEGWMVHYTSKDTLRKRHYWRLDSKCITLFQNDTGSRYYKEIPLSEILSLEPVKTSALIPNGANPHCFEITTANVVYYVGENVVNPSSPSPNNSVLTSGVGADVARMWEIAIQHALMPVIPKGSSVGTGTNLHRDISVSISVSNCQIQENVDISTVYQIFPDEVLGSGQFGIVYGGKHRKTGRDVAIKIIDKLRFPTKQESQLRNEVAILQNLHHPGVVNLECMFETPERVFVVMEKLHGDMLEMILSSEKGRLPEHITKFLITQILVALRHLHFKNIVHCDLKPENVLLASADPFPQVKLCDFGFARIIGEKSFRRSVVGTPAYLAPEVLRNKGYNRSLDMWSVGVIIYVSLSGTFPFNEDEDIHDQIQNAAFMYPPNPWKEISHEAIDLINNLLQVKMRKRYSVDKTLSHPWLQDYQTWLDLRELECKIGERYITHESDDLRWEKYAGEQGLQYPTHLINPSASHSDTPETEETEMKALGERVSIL
The conditions noted are these: at 0.1 µM.

Assay [9] concerns the target T2, Serine/threonine-protein kinase D1 (Homo sapiens). The conditions noted are these: at 1 µM.
The target of assay [10] is T3, Serine/threonine-protein kinase D2 (Homo sapiens) (UniProt Q9BZL6).
T3 sequence (whole entry): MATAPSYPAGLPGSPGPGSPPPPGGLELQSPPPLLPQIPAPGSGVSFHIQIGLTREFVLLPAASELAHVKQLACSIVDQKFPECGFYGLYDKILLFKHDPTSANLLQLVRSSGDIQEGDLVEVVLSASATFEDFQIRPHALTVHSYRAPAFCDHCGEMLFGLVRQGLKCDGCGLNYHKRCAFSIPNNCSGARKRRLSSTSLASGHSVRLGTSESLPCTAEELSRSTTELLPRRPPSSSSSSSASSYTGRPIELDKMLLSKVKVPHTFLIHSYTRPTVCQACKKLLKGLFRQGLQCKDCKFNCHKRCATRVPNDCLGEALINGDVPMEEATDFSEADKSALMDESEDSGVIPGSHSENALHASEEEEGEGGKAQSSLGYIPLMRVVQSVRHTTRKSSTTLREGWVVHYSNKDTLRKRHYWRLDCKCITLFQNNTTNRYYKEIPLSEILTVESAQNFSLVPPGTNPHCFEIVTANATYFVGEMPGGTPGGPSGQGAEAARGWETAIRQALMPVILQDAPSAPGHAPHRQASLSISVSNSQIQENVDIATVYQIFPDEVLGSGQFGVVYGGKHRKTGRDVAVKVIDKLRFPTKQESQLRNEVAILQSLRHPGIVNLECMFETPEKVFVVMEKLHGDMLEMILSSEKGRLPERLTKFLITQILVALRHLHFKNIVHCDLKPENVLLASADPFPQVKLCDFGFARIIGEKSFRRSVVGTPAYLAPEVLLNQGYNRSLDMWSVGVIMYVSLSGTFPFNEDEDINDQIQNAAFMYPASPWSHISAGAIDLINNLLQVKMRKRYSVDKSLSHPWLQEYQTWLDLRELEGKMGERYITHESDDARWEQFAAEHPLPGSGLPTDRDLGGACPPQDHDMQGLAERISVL
The settings on record: at 0.1 µM.

The target of assay [11] is T3, Serine/threonine-protein kinase D2 (Homo sapiens). The settings on record: at 1 µM.
The target of assay [12] is T4, Serine/threonine-protein kinase D3 (Homo sapiens) (UniProt O94806).
T4 sequence (whole entry): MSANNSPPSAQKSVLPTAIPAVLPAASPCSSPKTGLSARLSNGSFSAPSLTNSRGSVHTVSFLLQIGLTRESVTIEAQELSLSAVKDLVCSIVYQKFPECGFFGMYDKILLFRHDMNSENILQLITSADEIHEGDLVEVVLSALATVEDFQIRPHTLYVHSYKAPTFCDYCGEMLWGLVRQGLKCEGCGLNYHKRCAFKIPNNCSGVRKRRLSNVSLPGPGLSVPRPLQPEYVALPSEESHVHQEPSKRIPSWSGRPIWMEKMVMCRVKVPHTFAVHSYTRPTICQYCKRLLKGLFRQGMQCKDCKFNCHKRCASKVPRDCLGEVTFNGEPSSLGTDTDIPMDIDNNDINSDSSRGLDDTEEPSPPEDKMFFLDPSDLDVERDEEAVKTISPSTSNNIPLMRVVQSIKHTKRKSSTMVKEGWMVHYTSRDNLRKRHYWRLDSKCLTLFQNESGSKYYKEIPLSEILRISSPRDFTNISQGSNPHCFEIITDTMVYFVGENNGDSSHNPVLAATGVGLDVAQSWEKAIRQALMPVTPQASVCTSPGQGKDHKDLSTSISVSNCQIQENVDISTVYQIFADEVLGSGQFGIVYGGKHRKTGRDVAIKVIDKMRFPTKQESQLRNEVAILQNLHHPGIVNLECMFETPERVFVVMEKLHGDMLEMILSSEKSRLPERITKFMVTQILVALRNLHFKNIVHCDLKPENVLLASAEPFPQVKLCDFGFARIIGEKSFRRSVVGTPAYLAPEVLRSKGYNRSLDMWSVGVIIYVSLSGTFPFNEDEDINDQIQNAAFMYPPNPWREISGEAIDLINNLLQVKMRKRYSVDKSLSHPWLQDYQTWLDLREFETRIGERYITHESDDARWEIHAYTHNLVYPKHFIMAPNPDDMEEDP
The conditions noted are these: at 0.1 µM.

Assay [13] addresses T4, Serine/threonine-protein kinase D3 (Homo sapiens). The conditions noted are these: at 1 µM.
In assay [14] the target is T5, cGMP-dependent protein kinase 1 (Homo sapiens) (UniProt Q13976).
T5 sequence (whole entry): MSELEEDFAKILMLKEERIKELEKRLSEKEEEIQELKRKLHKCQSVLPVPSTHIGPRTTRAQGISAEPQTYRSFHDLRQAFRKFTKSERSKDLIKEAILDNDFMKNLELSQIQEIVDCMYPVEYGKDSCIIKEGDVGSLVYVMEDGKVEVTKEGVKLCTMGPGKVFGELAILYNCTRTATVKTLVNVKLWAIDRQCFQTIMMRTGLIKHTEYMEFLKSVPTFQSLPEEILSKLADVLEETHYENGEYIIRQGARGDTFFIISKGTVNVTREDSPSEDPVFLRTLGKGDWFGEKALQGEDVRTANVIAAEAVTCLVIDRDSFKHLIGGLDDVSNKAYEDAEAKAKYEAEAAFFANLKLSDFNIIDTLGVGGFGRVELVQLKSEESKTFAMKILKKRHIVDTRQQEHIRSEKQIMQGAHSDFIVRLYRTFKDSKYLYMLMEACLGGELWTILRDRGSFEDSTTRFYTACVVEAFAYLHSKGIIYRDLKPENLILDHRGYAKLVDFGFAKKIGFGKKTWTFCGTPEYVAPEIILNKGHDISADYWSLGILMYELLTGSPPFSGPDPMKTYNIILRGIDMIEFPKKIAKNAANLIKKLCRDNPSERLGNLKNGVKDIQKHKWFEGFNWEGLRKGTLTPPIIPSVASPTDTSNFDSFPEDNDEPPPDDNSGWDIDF
The settings on record: at 0.1 µM.

For assay [15], the target named is T5, cGMP-dependent protein kinase 1 (Homo sapiens). The settings on record: at 1 µM.
The target of assay [16] is T6, cGMP-dependent protein kinase 2 (Homo sapiens) (UniProt Q13237).
T6 sequence (whole entry): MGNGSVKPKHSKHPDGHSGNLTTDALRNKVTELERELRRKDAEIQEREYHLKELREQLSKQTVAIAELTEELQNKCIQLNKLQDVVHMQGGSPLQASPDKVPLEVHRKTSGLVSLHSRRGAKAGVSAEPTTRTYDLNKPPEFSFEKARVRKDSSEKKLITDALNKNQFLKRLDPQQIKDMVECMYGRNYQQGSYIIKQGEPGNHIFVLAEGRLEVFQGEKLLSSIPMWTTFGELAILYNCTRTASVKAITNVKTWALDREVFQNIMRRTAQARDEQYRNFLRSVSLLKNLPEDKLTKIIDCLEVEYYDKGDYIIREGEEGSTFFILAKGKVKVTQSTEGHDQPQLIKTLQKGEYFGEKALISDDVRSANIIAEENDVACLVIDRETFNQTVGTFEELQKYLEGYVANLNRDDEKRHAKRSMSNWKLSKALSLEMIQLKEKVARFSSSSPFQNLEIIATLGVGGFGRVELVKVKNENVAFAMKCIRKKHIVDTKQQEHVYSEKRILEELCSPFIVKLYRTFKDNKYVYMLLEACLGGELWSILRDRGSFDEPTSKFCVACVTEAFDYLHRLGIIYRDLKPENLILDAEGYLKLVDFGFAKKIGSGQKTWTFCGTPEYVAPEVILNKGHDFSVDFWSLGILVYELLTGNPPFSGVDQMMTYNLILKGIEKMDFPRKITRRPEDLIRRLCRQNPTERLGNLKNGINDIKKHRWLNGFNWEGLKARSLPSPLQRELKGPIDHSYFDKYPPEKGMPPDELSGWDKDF
The settings on record: at 0.1 µM.

Assay [17] deals with T6, cGMP-dependent protein kinase 2 (Homo sapiens). The settings on record: at 1 µM.
In assay [18] the target is T7, cAMP-dependent protein kinase catalytic subunit PRKX (Homo sapiens) (UniProt P51817).
T7 sequence (whole entry): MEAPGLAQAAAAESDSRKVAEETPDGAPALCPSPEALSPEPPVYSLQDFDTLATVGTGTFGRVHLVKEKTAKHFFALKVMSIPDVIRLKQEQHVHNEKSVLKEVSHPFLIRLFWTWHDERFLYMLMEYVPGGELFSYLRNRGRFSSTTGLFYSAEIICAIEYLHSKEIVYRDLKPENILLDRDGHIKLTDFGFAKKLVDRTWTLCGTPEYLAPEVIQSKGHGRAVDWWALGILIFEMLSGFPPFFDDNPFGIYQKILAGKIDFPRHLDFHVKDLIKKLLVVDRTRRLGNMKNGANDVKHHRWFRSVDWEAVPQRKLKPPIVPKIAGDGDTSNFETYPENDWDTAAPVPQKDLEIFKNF
The settings on record: at 0.1 µM.

Assay [19] has as its target T7, cAMP-dependent protein kinase catalytic subunit PRKX (Homo sapiens). The settings on record: at 1 µM.
Assay [20] concerns the target Rho-associated protein kinase 1 (Homo sapiens) (UniProt Q13464). The conditions noted are these: at 0.1 µM.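 Also: values are mean percent inhibition of ROCK1.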

Sequence of Rho-associated protein kinase 1 (Homo sapiens) (Q13464 2-1354 limits assumed): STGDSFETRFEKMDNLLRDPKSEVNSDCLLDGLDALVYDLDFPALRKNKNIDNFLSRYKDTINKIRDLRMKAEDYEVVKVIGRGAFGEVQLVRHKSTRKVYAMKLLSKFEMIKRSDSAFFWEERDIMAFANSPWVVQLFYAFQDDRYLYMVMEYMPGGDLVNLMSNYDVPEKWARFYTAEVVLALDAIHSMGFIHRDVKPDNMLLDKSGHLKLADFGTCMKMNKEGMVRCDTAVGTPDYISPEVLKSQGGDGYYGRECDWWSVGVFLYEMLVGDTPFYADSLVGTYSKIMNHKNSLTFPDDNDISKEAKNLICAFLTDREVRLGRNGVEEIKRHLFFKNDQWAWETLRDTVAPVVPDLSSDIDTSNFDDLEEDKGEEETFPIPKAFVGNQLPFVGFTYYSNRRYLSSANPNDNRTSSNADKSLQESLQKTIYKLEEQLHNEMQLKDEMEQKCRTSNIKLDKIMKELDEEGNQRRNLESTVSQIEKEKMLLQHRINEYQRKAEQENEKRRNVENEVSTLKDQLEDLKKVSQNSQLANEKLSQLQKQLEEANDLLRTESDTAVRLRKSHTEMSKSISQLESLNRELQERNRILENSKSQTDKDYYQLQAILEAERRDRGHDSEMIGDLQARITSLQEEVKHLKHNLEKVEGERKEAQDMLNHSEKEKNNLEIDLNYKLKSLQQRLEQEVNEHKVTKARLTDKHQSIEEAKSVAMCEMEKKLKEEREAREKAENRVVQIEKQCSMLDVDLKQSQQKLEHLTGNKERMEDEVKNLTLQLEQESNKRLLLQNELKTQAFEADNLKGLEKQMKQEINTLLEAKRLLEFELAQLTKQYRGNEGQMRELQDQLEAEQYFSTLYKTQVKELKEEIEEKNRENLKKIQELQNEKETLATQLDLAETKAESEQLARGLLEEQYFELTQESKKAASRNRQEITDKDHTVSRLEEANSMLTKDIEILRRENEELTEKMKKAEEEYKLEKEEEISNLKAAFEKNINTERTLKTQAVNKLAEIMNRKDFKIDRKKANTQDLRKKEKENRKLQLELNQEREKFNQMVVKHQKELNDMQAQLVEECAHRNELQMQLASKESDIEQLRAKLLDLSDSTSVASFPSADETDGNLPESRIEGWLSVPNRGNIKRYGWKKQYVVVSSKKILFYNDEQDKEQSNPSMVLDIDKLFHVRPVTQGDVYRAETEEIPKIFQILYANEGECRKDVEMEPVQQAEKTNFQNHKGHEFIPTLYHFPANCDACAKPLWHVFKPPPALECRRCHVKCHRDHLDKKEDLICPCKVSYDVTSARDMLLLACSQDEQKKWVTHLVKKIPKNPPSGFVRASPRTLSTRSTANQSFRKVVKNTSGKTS

By inhibition is commonly meant the change of the read-out against control, counted positive when it falls. On to `CS(=O)(=O)CCNCc1ccc(-c2ccc3ncnc(Nc4ccc(OCc5ccccc5)c(Br)c4)c3c2)o1`, for which the inhibition is -0.13% in [1]; 2.91% in assay [2]; 2.72% in assay [3]; 2.31% in assay [4]; 2.41% in [5]; 0.97% in assay [6]. In addition, the inhibition in assay [7] was 1.27%; in assay [8], 0.19%; in assay [9], -0.25%; in [10] it was 0.64%; in assay [11], -2.34%; in assay [12], -0.06%. Further, the inhibition in [13] is -0.73%; in assay [14], 3.47%; in assay [15], 0.89%; in [16], 2.31%; in assay [17], 1.31%; in [18], 2.17%. Besides, the inhibition was found to be 2.64% in [19] and 1.36% in [20].

Consider `NS(=O)(=O)c1ccc(N/N=C2\C(=O)Nc3ccc(C(=O)NCCCn4ccnc4)cc32)cc1`, for which the inhibition in assay [1] is 7.85%; in assay [2], 2%; in [3], 1.81%; in assay [4], 2.3%; in [5] it was 6.44%; in assay [6], 2.11%. For the same compound, the inhibition amounted to 4.2% in assay [7]; 5.9% in assay [8]; 22.9% in assay [9]; 7.13% in [10]; 22.3% in [11]; 5.36% in assay [12]. The inhibition in [13] came out at 17.6%; in [14], 4.15%; in [15], 18.9%; in assay [16], 4.37%; in [17] it was 28.2%; in assay [18] it was 3.32%. The inhibition in [19] came to 7.39%; in assay [20] it was 2.63%.
